{"source": "paper PMC5540273", "about": "(PLoS ONE, 2017);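 further: KINOMEscan kinase panel screen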"}
{"system": "LIMK1", "settings": "concentration: 1 μM, replicates: in singlicate; n = 1", "units": {"%Inh": "%"}}
{"smiles": "COc1cc2ncn(-c3cc(OCc4ccncc4)c(C(N)=O)s3)c2cc1OC", "note": "[GSK336313]", "%Inh": 2}
{"smiles": "OCCCNc1nccc(-c2c(-c3cccc(C(F)(F)F)c3)nn3cc(C(F)(F)F)ccc23)n1", "note": "[GW630813]", "%Inh": 0}
{"smiles": "Cc1ccc(Oc2ccc(Nc3ncnc4cc[nH]c34)cc2C)cn1", "%Inh": 4}
{"smiles": "COc1cc(Nc2nccc(N3CCC(NC(=O)C(C)c4ccc(Cl)cc4)C3)n2)cc(OC)c1OC", "note": "(stereo not drawn) [GSK1379757]", "%Inh": 1}
{"smiles": "Nc1nc(N)c2nc(-c3ccccc3)[nH]c2n1", "note": "[SKF-12778]", "%Inh": 0}
{"smiles": "COc1cc(OC)cc(-c2cc3cnc(N)nc3nc2NC(=O)NC(C)(C)C)c1", "%Inh": 0}
{"smiles": "COc1cc2nccc(Nc3cccc(Oc4ccccc4)c3)c2cc1OC.Cl", "note": "[GW284543]", "%Inh": 0}
{"smiles": "CCn1c(-c2ccoc2)nc2cnccc21", "note": "[SB-733887]", "%Inh": 10}
{"smiles": "CCn1c(-c2nonc2N)nc2ccccc21", "note": "[SB-693162/GW549034]", "%Inh": 0}
{"smiles": "COC(=O)c1c(-c2ccccc2)c2cc(C)ccc2c(=O)n1Cc1ccccc1", "%Inh": 5}
{"smiles": "CCCNC(=O)Nc1ccc(Oc2ncnc3ccn(C)c23)cc1", "%Inh": 0}
{"smiles": "COc1ccc(-c2coc3ccc(-c4nnc(SCc5cccc(C#N)c5)o4)cc23)cc1", "%Inh": 26}
{"smiles": "CCC(=O)c1c(-c2ccccc2)c2cc(Cl)ccc2c(=O)n1Cc1cc(S(C)(=O)=O)n(CC(F)F)n1", "%Inh": 0}
{"smiles": "CN1C(=O)C(Nc2ccccc2)=C(c2ccccc2)C1=O", "note": "[SB-300079]", "%Inh": 0}
{"smiles": "Cc1ccccc1COc1cc(-n2cnc3cc(Cl)ccc32)sc1C(N)=O", "note": "[GW813349]", "%Inh": 0}
{"smiles": "COc1cc2ncn(-c3cc(OCCCc4ccccc4)c(C(N)=O)s3)c2cc1OC", "note": "[GSK205189]", "%Inh": 0}
{"smiles": "COc1cc2ncn(-c3cc(OCc4ccncc4Br)c(C(N)=O)s3)c2cc1OC", "note": "[GW854278]", "%Inh": 0}
{"smiles": "O=C1NC(=O)C(c2ccccc2)=C1Nc1cccc(O)c1", "note": "[SB-390534]", "%Inh": 0}
{"smiles": "Cc1cccc(-c2nc(Nc3ccc4c(cnn4C)c3)c3ccccc3n2)n1", "note": "[GW876731]", "%Inh": 0}
{"smiles": "COc1ccc(CNC(=O)NC2CCN(c3ccnc(Nc4ccc(F)cc4)n3)C2)cc1", "note": "(stereo not drawn) [GSK1379706]", "%Inh": 0}
{"smiles": "O=C(NCCNc1ccnc(Nc2ccc(F)cc2)n1)Nc1ccc2c(c1)OCO2", "note": "[GSK1379882]", "%Inh": 0}
{"smiles": "CCS(=O)(=O)c1ccc(OC)c(Nc2ncc(-c3ccc(F)cc3)o2)c1.Cl", "note": "[GW591947]", "%Inh": 0}
{"smiles": "COC(=O)c1c(-c2ccccc2)c2cc(Br)ccc2c(=O)n1Cc1ccc(NC(=O)CCC(=O)O)cc1", "%Inh": 0}
{"smiles": "O=C(Nc1n[nH]c2cc(-c3ccccc3F)ccc12)C1CC1", "note": "[SB-733371]", "%Inh": 0}
{"smiles": "Cc1nn2c(=O)cc(N3CCOCC3)nc2n1Cc1cccc(Cl)c1Cl", "note": "[GSK2342769]", "%Inh": 0}
{"smiles": "O=c1cc(N2CCOCC2)nc2n(Cc3ccc(F)c(Cl)c3)ccn12", "note": "[GSK2297099]", "%Inh": 7}
{"smiles": "Cc1nnc(-c2ccc(C)c(-c3ccc(C(=O)O)cc3)c2)o1", "note": "[GW608005]", "%Inh": 4}
{"smiles": "Cc1c(Cn2c(C)nn3c(=O)cc(N4CCO[C@H](C)C4)nc23)cccc1C(F)(F)F", "note": "[GSK2373690]", "%Inh": 5}
{"smiles": "Nc1ncnc2c1ncn2-c1cccc(F)c1", "note": "[SKF-97560]", "%Inh": 20}
{"smiles": "Nc1ncnc2c1ncn2-c1ccc(Cl)cc1", "note": "[AH2635]", "%Inh": 0}
{"smiles": "CC(C)(C)c1ccc(C(=O)Nc2cn3cc(-c4ccccc4)ccc3n2)cc1", "%Inh": 10}
{"smiles": "Nc1nc(-c2ccccc2F)c(-c2ccnc3ccccc23)s1", "note": "[GW560459]", "%Inh": 1}
{"smiles": "CCC(=O)c1c(-c2ccccc2)c2cc(Cl)ccc2c(=O)n1Cc1cc(C(=O)NC2CC2)n(C)n1", "%Inh": 0}
{"smiles": "CCS(=O)c1ccc(-c2coc3ccc(-c4nnc(C)o4)cc23)cc1", "note": "(stereo not drawn)", "%Inh": 0}
{"smiles": "COc1ccc(-c2cc3c(C)nc(N)nc3n([C@H]3CC[C@H](OCCO)CC3)c2=O)cn1", "%Inh": 13}
{"smiles": "O=C(Nc1ccc2c(c1)OCO2)NC1CCN(c2ccnc(NCc3ccc(F)cc3)n2)CC1", "note": "[GSK1379859]", "%Inh": 0}
{"system": "LIMK2", "settings": "concentration: 1 μM, replicates: in singlicate; n = 1", "units": {"%Inh": "%"}}
{"smiles": "COc1cc2ncn(-c3cc(OCc4ccncc4)c(C(N)=O)s3)c2cc1OC", "note": "[GSK336313]", "%Inh": 18}
{"smiles": "OCCCNc1nccc(-c2c(-c3cccc(C(F)(F)F)c3)nn3cc(C(F)(F)F)ccc23)n1", "note": "[GW630813]", "%Inh": 12}
{"smiles": "Cc1ccc(Oc2ccc(Nc3ncnc4cc[nH]c34)cc2C)cn1", "%Inh": 0}
{"smiles": "COc1cc(Nc2nccc(N3CCC(NC(=O)C(C)c4ccc(Cl)cc4)C3)n2)cc(OC)c1OC", "note": "(stereo not drawn) [GSK1379757]", "%Inh": 22}
{"smiles": "Nc1nc(N)c2nc(-c3ccccc3)[nH]c2n1", "note": "[SKF-12778]", "%Inh": 3}
{"smiles": "COc1cc(OC)cc(-c2cc3cnc(N)nc3nc2NC(=O)NC(C)(C)C)c1", "%Inh": 0}
{"smiles": "COc1cc2nccc(Nc3cccc(Oc4ccccc4)c3)c2cc1OC.Cl", "note": "[GW284543]", "%Inh": 0}
{"smiles": "CCn1c(-c2ccoc2)nc2cnccc21", "note": "[SB-733887]", "%Inh": 6}
{"smiles": "CCn1c(-c2nonc2N)nc2ccccc21", "note": "[SB-693162/GW549034]", "%Inh": 0}
{"smiles": "COC(=O)c1c(-c2ccccc2)c2cc(C)ccc2c(=O)n1Cc1ccccc1", "%Inh": 0}
{"smiles": "CCCNC(=O)Nc1ccc(Oc2ncnc3ccn(C)c23)cc1", "%Inh": 0}
{"smiles": "COc1ccc(-c2coc3ccc(-c4nnc(SCc5cccc(C#N)c5)o4)cc23)cc1", "%Inh": 0}
{"smiles": "CCC(=O)c1c(-c2ccccc2)c2cc(Cl)ccc2c(=O)n1Cc1cc(S(C)(=O)=O)n(CC(F)F)n1", "%Inh": 0}
{"smiles": "CN1C(=O)C(Nc2ccccc2)=C(c2ccccc2)C1=O", "note": "[SB-300079]", "%Inh": 0}
{"smiles": "Cc1ccccc1COc1cc(-n2cnc3cc(Cl)ccc32)sc1C(N)=O", "note": "[GW813349]", "%Inh": 13}
{"smiles": "COc1cc2ncn(-c3cc(OCCCc4ccccc4)c(C(N)=O)s3)c2cc1OC", "note": "[GSK205189]", "%Inh": 0}
{"smiles": "COc1cc2ncn(-c3cc(OCc4ccncc4Br)c(C(N)=O)s3)c2cc1OC", "note": "[GW854278]", "%Inh": 8}
{"smiles": "O=C1NC(=O)C(c2ccccc2)=C1Nc1cccc(O)c1", "note": "[SB-390534]", "%Inh": 0}
{"smiles": "Cc1cccc(-c2nc(Nc3ccc4c(cnn4C)c3)c3ccccc3n2)n1", "note": "[GW876731]", "%Inh": 0}
{"smiles": "COc1ccc(CNC(=O)NC2CCN(c3ccnc(Nc4ccc(F)cc4)n3)C2)cc1", "note": "(stereo not drawn) [GSK1379706]", "%Inh": 29}
{"smiles": "O=C(NCCNc1ccnc(Nc2ccc(F)cc2)n1)Nc1ccc2c(c1)OCO2", "note": "[GSK1379882]", "%Inh": 0}
{"smiles": "CCS(=O)(=O)c1ccc(OC)c(Nc2ncc(-c3ccc(F)cc3)o2)c1.Cl", "note": "[GW591947]", "%Inh": 0}
{"smiles": "COC(=O)c1c(-c2ccccc2)c2cc(Br)ccc2c(=O)n1Cc1ccc(NC(=O)CCC(=O)O)cc1", "%Inh": 0}
{"smiles": "O=C(Nc1n[nH]c2cc(-c3ccccc3F)ccc12)C1CC1", "note": "[SB-733371]", "%Inh": 0}
{"smiles": "Cc1nn2c(=O)cc(N3CCOCC3)nc2n1Cc1cccc(Cl)c1Cl", "note": "[GSK2342769]", "%Inh": 0}
{"smiles": "O=c1cc(N2CCOCC2)nc2n(Cc3ccc(F)c(Cl)c3)ccn12", "note": "[GSK2297099]", "%Inh": 6}
{"smiles": "Cc1nnc(-c2ccc(C)c(-c3ccc(C(=O)O)cc3)c2)o1", "note": "[GW608005]", "%Inh": 0}
{"smiles": "Cc1c(Cn2c(C)nn3c(=O)cc(N4CCO[C@H](C)C4)nc23)cccc1C(F)(F)F", "note": "[GSK2373690]", "%Inh": 0}
{"smiles": "Nc1ncnc2c1ncn2-c1cccc(F)c1", "note": "[SKF-97560]", "%Inh": 22}
{"smiles": "Nc1ncnc2c1ncn2-c1ccc(Cl)cc1", "note": "[AH2635]", "%Inh": 6}
{"smiles": "CC(C)(C)c1ccc(C(=O)Nc2cn3cc(-c4ccccc4)ccc3n2)cc1", "%Inh": 0}
{"smiles": "Nc1nc(-c2ccccc2F)c(-c2ccnc3ccccc23)s1", "note": "[GW560459]", "%Inh": 0}
{"smiles": "CCC(=O)c1c(-c2ccccc2)c2cc(Cl)ccc2c(=O)n1Cc1cc(C(=O)NC2CC2)n(C)n1", "%Inh": 0}
{"smiles": "CCS(=O)c1ccc(-c2coc3ccc(-c4nnc(C)o4)cc23)cc1", "note": "(stereo not drawn)", "%Inh": 0}
{"smiles": "COc1ccc(-c2cc3c(C)nc(N)nc3n([C@H]3CC[C@H](OCCO)CC3)c2=O)cn1", "%Inh": 0}
{"smiles": "O=C(Nc1ccc2c(c1)OCO2)NC1CCN(c2ccnc(NCc3ccc(F)cc3)n2)CC1", "note": "[GSK1379859]", "%Inh": 21}
